In PubChem BioAssay (Tox21):
Records with an inconclusive call do not appear. Active and inactive are the calls of the source. Unless noted, calls follow the shape of the dose curve; as a rule, active = well fitted curve in the direction sought with a large enough effect in the repeat runs; inconclusive = weak or mixed curves; inactive = flat fitted curve, though single readings scatter.

Assays:
[1] = qHTS assay to test for compound auto fluorescence at 535 nm (green) in HEK293 cells (AID 720680)
[2] = qHTS assay to test for compound auto fluorescence at 460 nm (blue) in HEK293 cell free culture (AID 720681)
Summary of the method: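 Compounds were added to cell-free DMEM with 10% FBS and fluorescence read directly. The blue channel used 405 nm excitation and 460 nm emission, with triamterene as the reference fluorophore.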

[3] = qHTS assay to test for compound auto fluorescence at 535 nm (green) in HEK293 cell free culture (AID 720682)
Summary of the method: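 Measurement is a direct plate read of green fluorescence (485 nm in, 535 nm out) after compound addition to serum-supplemented DMEM lacking cells, with fluorescein used to express intensities.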

[4] = qHTS assay to test for compound auto fluorescence at 590 nm (red) in HEK293 cell free culture (AID 720683)
Summary of the method: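 Cell-free wells of DMEM with 10% FBS received compound, and intrinsic fluorescence was read at excitation/emission 540/590 nm. Values expressed as equivalence to Rose Bengal sodium.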

[5] = qHTS assay to test for compound auto fluorescence at 590 nm (red) in HepG2 cell free culture (AID 720684)
Summary of the method: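 Auto fluorescence equivalency versus Rose Bengal sodium, red channel Ex/Em 540/590 nm; compounds in cell-free MEM/10% FBS; DMSO vehicle control.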

[6] = qHTS assay to test for compound auto fluorescence at 460 nm (blue) in HepG2 cell free culture (AID 720685)
Summary of the method: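 Cell-free plates of MEM plus 10% FBS received 23 nL compound or DMSO vehicle; blue-channel (405/460 nm) intensity scored against triamterene as reference fluorophore.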

[7] = qHTS assay to test for compound auto fluorescence at 535 nm (green) in HepG2 cell free culture (AID 720686)
[8] = qHTS assay to test for compound auto fluorescence at 460 nm (blue) in HepG2 cells (AID 720687)
Summary of the method: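 HepG2 cells in MEM with 10% FBS, attached overnight at 37 C, were exposed to compound or DMSO for 1 hr at 37 C, 5% CO2. Blue fluorescence was read at 405/460 nm, with triamterene as reference fluorophore.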

[9] = target: Glucocorticoid receptor (Homo sapiens) (UniProt P04150); test: qHTS assay to identify small molecule agonists of the glucocorticoid receptor (GR) signaling pathway (AID 720691; active = well fitted activation curve with a large enough effect in the signal ratio in the repeat runs, not every such curve was filed as active; the % refers to the signal ratio)
Summary of the method: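 Cells: GR-bla HeLa, endogenous GR with stably integrated GRE-beta-lactamase reporter. Treatment 18 h, 37 C, compounds delivered in DMSO. Detection via LiveBLAzer B/G FRET substrate, 2 h RT, fluorescence intensity.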

[10] = target: Glucocorticoid receptor (Homo sapiens) (UniProt P04150); test: qHTS assay to identify small molecule antagonists of the glucocorticoid receptor (GR) signaling pathway (AID 720692; active = well fitted inhibition curve with a large enough effect in the signal ratio in the repeat runs, not every such curve was filed as active; the % refers to the signal ratio)
Summary of the method: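 Quantitative HTS in antagonist format: HeLa cells expressing endogenous GR and a stably integrated GRE-bla reporter, stimulated with 5 nM dexamethasone (final) alongside test compounds for 18 h.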
% is scaled to controls: 0 for no effect and ±100 for the full control effect.

Sequence of Glucocorticoid receptor (Homo sapiens) (P04150 whole entry, looked up): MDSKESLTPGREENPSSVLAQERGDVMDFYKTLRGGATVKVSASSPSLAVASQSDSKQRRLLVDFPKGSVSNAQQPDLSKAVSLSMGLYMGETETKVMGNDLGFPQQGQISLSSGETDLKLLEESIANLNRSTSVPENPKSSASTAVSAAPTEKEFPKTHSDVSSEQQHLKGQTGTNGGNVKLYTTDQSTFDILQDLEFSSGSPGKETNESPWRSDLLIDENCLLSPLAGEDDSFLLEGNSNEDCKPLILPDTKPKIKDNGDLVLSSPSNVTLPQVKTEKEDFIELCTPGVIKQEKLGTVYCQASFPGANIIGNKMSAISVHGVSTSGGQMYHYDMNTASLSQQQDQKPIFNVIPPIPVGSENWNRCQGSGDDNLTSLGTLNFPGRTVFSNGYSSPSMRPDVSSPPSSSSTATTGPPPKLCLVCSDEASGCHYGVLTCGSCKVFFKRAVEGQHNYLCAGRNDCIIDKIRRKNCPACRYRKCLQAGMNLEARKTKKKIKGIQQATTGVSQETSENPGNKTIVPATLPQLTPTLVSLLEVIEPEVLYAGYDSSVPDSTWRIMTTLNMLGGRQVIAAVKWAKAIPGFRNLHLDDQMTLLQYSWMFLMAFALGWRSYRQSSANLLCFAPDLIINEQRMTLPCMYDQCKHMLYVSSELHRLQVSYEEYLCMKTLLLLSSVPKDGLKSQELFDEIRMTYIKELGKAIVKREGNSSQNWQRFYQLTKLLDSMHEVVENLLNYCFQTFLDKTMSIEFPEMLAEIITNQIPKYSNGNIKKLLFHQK

O=C(O)c1c2ccccc2cc2ccccc12
inactive: outcome [1] | Potency [2] | outcome [3] | outcome [4] | outcome [5] | outcome [6] | outcome [7] | outcome [8]

Cc1c(Nc2ncccc2C(=O)O)cccc1C(F)(F)F
inactive: fluorescence, % of fluorescein [1] 0.0171% [at 18.6 µM] | fluorescence, % of fluorescent control [2] -0.115% [at 18.6 µM] | activity change [3] 0.0935% [at 18.6 µM] | fluorescence, % of fluorescent control [4] -0.29% [at 18.6 µM] | fluorescence, % of Rose Bengal [5] 0.0144% [at 18.6 µM] | fluorescence, % of fluorescent control [6] 0.0612% [at 18.6 µM] | fluorescence, % of fluorescein control [7] -0.0657% [at 18.6 µM] | fluorescence, % of fluorescent control [8] 0.0693% [at 18.6 µM]

NC(=O)c1ccccc1C(N)=O
inactive: outcome [1] | Potency [2] | outcome [3] | outcome [4] | outcome [5] | outcome [6] | outcome [7] | outcome [8]

Cc1cc(C)c(C)c(O)c1
inactive: outcome [1] | Potency [2] | outcome [3] | outcome [4] | outcome [5] | outcome [6] | outcome [7] | outcome [8]

CCc1ccc2c(c1)C(=O)c1ccccc1C2=O
inactive: outcome [1] | Potency [2] | outcome [3] | outcome [4] | outcome [5] | outcome [6] | outcome [7] | outcome [8]

O=C(N[C@@H](Cc1ccccc1)[C@@H](O)C(=O)N1C[C@@H](O)[C@@H](O)C1)c1cc2cc(Cl)ccc2[nH]1
inactive: outcome [1] | Potency [2] | outcome [3] | outcome [4] | outcome [5] | outcome [6] | outcome [7]

C=C(C)C(=O)OCCCCCCCCCCOC(=O)C(=C)C
inactive: outcome [1] | Potency [2] | outcome [3] | outcome [4] | outcome [5] | outcome [6] | outcome [7]

CCc1c(C)[nH]c2c1C(=O)C(CN1CCOCC1)CC2 (configuration not stated)
inactive: fluorescence, % of fluorescein [1] 0.152% [at 18.6 µM] | fluorescence, % of fluorescent control [2] 0.0226% [at 18.6 µM] | activity change [3] 0.141% [at 18.6 µM] | fluorescence, % of fluorescent control [4] 0.113% [at 18.6 µM] | fluorescence, % of Rose Bengal [5] -0.199% [at 18.6 µM] | fluorescence, % of fluorescent control [6] -0.0691% [at 18.6 µM] | fluorescence, % of fluorescein control [7] 0.0022% [at 18.6 µM] | fluorescence, % of fluorescent control [8] 0.0012% [at 18.6 µM]

CCOCCn1c(N2CCCN(C)CC2)nc2ccccc21
inactive: outcome [1] | Potency [2] | outcome [3] | outcome [4] | outcome [5] | outcome [6] | outcome [7] | outcome [8]

CC(C)=CCC[C@H](C)CCO
inactive: outcome [1] | Potency [2] | outcome [3] | outcome [4] | outcome [5] | outcome [6] | outcome [7] | outcome [8]

CC(C)CC(C)(C)C
inactive: outcome [1] | Potency [2] | outcome [3] | outcome [4] | outcome [5] | outcome [6] | outcome [7] | outcome [8] | Potency [9]

C=CC(C)CCC=C(C)C (configuration not stated)
inactive: outcome [1] | Potency [2] | outcome [3] | outcome [4] | outcome [5] | outcome [6] | outcome [7] | outcome [8] | Potency [9] | Potency [10]

O=C1C=CCCC1
inactive: outcome [1] | Potency [2] | outcome [3] | outcome [4] | outcome [5] | outcome [6] | outcome [7] | outcome [8]

O=C1c2ccccc2C(=O)c2c1ccc(O)c2O
inactive: outcome [1] | Potency [2] | outcome [3] | outcome [4] | outcome [5] | outcome [6] | outcome [7] | outcome [8] | Potency [9]

Clc1ccccc1-c1nc(-c2ccncc2)no1
inactive: outcome [1] | Potency [2] | outcome [3] | outcome [4] | outcome [5] | outcome [6] | outcome [7] | outcome [8] | Potency [9]

CC(=O)c1ccc(Cl)c(Cl)c1Cl
inactive: outcome [1] | Potency [2] | outcome [3] | outcome [4] | outcome [5] | outcome [6] | outcome [7] | outcome [8] | Potency [9]

N#CCCCC(C#N)CCC#N (configuration not stated)
inactive: outcome [1] | Potency [2] | outcome [3] | outcome [4] | outcome [5] | outcome [6] | outcome [7] | outcome [8]

FC1(F)C(F)(F)C(F)(F)C2(F)C(F)(C1(F)F)C(F)(F)C(F)(F)C1(F)C(F)(F)C(F)(F)C(F)(F)C(F)(F)C12F (configuration not stated)
inactive: outcome [1] | Potency [2] | outcome [3] | outcome [4] | outcome [5] | outcome [6] | outcome [7] | outcome [8] | Potency [9]

CCOc1ccc2c(c1)C(C)CC(C)(C)N2 (configuration not stated)
inactive: outcome [1] | Potency [2] | outcome [3] | outcome [4] | outcome [5] | outcome [6] | outcome [7] | outcome [8] | Potency [9] | Potency [10]

O=c1[nH][nH]c2ccccc12
inactive: outcome [1] | Potency [2] | outcome [3] | outcome [4] | outcome [5] | outcome [6] | outcome [7] | outcome [8] | Potency [9]

CCc1cnc(C(=O)O)c(C(=O)O)c1
inactive: outcome [1] | Potency [2] | outcome [3] | outcome [4] | outcome [5] | outcome [6] | outcome [7] | outcome [8]

Cc1c(Cl)cccc1Nc1ccccc1C(=O)O
inactive: outcome [1] | Potency [2] | outcome [3] | outcome [4] | outcome [5] | outcome [6] | outcome [7] | outcome [8]

CCOC(OCC)OCC
inactive: outcome [1] | Potency [2] | outcome [3] | outcome [4] | outcome [5] | outcome [6] | outcome [7] | outcome [8] | Potency [9] | Potency [10]

COc1ccc(/C=C/S(=O)(=O)NC(=O)c2ccc(C)cc2Cl)cc1
inactive: outcome [1] | Potency [2] | outcome [3] | outcome [4] | outcome [5] | outcome [6] | outcome [7] | outcome [8]

O=C(OCCOCCOCCOC(=O)c1ccccc1)c1ccccc1
inactive: outcome [1] | Potency [2] | outcome [3] | outcome [4] | outcome [5] | outcome [6] | outcome [7] | outcome [8] | Potency [9] | Potency [10]
